Data as given in PubChem BioAssay (Tox21).
Results filed as inconclusive are left out. The source made the active and inactive calls. Unless noted, calls come from the whole dose curve; as a rule, active = well fitted curve in the direction sought with a large enough effect in the repeat runs; inconclusive = weak or mixed curves; inactive = no such curve, though single readings can be large; an effect the other way counts as inactive or inconclusive.

How the values were obtained:
[1] = qHTS assay to identify small molecule antagonists of the estrogen receptor alpha (ER-alpha) signaling pathway - cell viability counter screen (AID 743074; calls by dose curve; note: nearly all actives have a fitted effect of over 45% in size)
[2] = qHTS assay to identify small molecule antagonists of the estrogen receptor alpha (ER-alpha) signaling pathway using the BG1 cell line - cell viability counter screen (AID 743081);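 note: compound given together with 17beta-estradiol as the ER stimulus; series mostly up to about 70 µM; nearly all actives have a fitted effect of over 45% in size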
Aromatase (Homo sapiens) = Aromatase (Homo sapiens) (UniProt P11511); test: qHTS assay to identify aromatase inhibitors (AID 743083); note: series mostly up to about 70 µM; nearly all actives have a fitted effect of over 55% in size
[3] = qHTS assay to identify aromatase inhibitors - cell viability counter screen (AID 743084);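 note: cells stimulated with testosterone during compound exposure; nearly all actives have a fitted effect of over 55% in size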
[4] = target: Aryl hydrocarbon receptor (Homo sapiens) (UniProt P35869); test: qHTS assay to identify small molecule that activate the aryl hydrocarbon receptor (AhR) signaling pathway (AID 743085);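 note: HG2L7.5c1 human HepG2 liver cells with stably integrated DRE-driven firefly reporter; series mostly up to about 70 µM; nearly all actives have a fitted effect of over 15% in size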
In short: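 Reporter assay in engineered HepG2 line HG2L7.5c1, whose plasmid carries twenty dioxin responsive elements upstream of firefly luciferase. Treatment lasted 24 h at 37C; ONE-Glo luminescence gauged induction.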

[5] = qHTS assay to identify small molecule that activate the aryl hydrocarbon receptor (AhR) signaling pathway - cell viability counter screen (AID 743086);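 note: HepG2 liver cells carrying the AhR DRE luciferase reporter; series mostly up to about 70 µM; nearly all actives have a fitted effect of over 45% in size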
In short: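 HepG2-AhR-luc (HG2L7.5c1) cells, 4000/well, were preincubated 5 h at 37C, exposed to compound in qHTS format for 24 hr at 37C, then given CellTiter-Fluor for 30 min; viability was read as fluorescence in the reporter wells.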

[6] = target: Peroxisome proliferator-activated receptor gamma (Homo sapiens) (UniProt P37231); test: qHTS assay to identify small molecule agonists of the peroxisome proliferator-activated receptor gamma (PPARg) signaling pathway (AID 743094; active = well fitted activation curve with a large enough effect in the signal ratio in the repeat runs, not every such curve was filed as active; the % refers to the signal ratio)
In short: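 HEK293H PPARg-bla cells, 5 h settle at 37C/5% CO2; compound (DMSO) 17 h, 37C; B/G FRET substrate 1 h RT; fluorescence intensity read-out. qHTS format.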

[7] = target: Peroxisome proliferator-activated receptor gamma (Homo sapiens) (UniProt P37231); test: qHTS assay to identify small molecule antagonists of the peroxisome proliferator-activated receptor gamma (PPARg) signaling pathway (AID 743191; calls by dose curve; note: series mostly up to about 63 µM; nearly all actives have a fitted effect of over 30% in size)
In short: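 GeneBLAzer PPARg UAS-bla HEK293H cells carrying a UAS-driven beta-lactamase reporter were plated at 3000 cells/well, preincubated 5 h at 37C, then given compound for 17 h at 37C; LiveBLAzer B/G FRET substrate was read after 1 h at room temperature.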

[8] = qHTS assay to identify small molecule antagonists of the peroxisome proliferator-activated receptor gamma (PPARg) signaling pathway - cell viability counter screen (AID 743194); note: nearly all actives have a fitted effect of over 55% in size
In short: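 PPARg-UAS-bla HEK293H cells were plated, rested 5 h at 37 C, then treated with compounds plus rosiglitazone (50 nM final) for 17 h at 37 C; viability was then read by CellTiter-Glo luminescence after 30 min at room temperature.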

[9] = qHTS assay for small molecule agonists of the antioxidant response element (ARE) signaling pathway (AID 743202; active = well fitted activation curve with a large enough effect in the signal ratio in the repeat runs, not every such curve was filed as active; the % refers to the signal ratio)
In short: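 Steps: seed ARE-bla HepG2 cells (2,000/well); incubate 5 h at 37 C; add compounds by pin tool; incubate 16 h at 37 C; add FRET substrate; read fluorescence after 2 h at RT.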

[10] = qHTS assay for small molecule agonists of the antioxidant response element (ARE) signaling pathway - cell viability counter screen (AID 743203; calls by dose curve; note: nearly all actives have a fitted effect of over 55% in size)
In short: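 Luminescence read-out (CellTiter-Glo, 30 min at room temperature) measured cell viability in the same wells as the ARE beta-lactamase reporter. HepG2 ARE-bla cells were treated with compounds for 16 hrs at 37C/5% CO2.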

[11] = qHTS assay for small molecule activators of the heat shock response signaling pathway - cell viability counter screen (AID 743209); note: nearly all actives have a fitted effect of over 50% in size
In short: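 HSE-bla HeLa; 1500 cells/well; overnight 37 C, 5% CO2; compound 5 h 37 C; LiveBLAzer B/G substrate 2.5 h RT; CellTiter-Glo 30 min RT; luminescence.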

[12] = qHTS assay to identify small molecule antagonists of the thyroid receptor (TR) signaling pathway (AID 743065)
In short: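 GH3.TRE-Luc rat pituitary cells carrying two TR response elements driving luciferase were plated for 4 h, given compound plus 1 nM T3 (final), and incubated 23.5 h at 37 C. ONE-Glo luminescence measured reporter inhibition; CellTiter-Fluor fluorescence tracked cytotoxicity.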

[13] = tested on: thyroid hormone receptor (rat, GH3 cells); test: qHTS assay to identify small molecule agonists of the thyroid receptor (TR) signaling pathway (AID 743066; calls by dose curve)
[14] = target: Estrogen receptor (Homo sapiens) (UniProt P03372); test: qHTS assay to identify small molecule agonists of the estrogen receptor alpha (ER-alpha) signaling pathway (AID 743075; calls by dose curve)
[15] = target: Estrogen receptor (Homo sapiens) (UniProt P03372); test: qHTS assay to identify small molecule agonists of the estrogen receptor alpha (ER-alpha) signaling pathway using the BG1 cell line (AID 743079); note: nearly all actives have a fitted effect of over 20% in size
[16] = qHTS assay to identify small molecule antagonists of the estrogen receptor alpha (ER-alpha) signaling pathway using the BG1 cell line (AID 743080; calls by dose curve; note: series mostly up to about 70 µM; nearly all actives have a fitted effect of over 25% in size)
In short: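 Antagonist mode: compounds in DMSO were pinned onto BG1-Luc-4E2 cells alongside 17beta-estradiol agonist, incubated 21.5 h, and ERE-driven luciferase measured with ONE-Glo. Cytotoxicity was multiplexed using CellTiter-Fluor fluorescence.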

[17] = qHTS assay for small molecule activators of the heat shock response signaling pathway (AID 743210; active = well fitted activation curve with a large enough effect in the signal ratio in the repeat runs, with a control signal flat, not every such curve was filed as active; the % refers to the signal ratio;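 note: HeLa cells with beta-lactamase reporter driven by heat shock elements; series mostly up to about 63 µM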)
In short: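 Activation of heat shock element-controlled beta-lactamase expression is measured in HeLa cells by LiveBLAzer FRET fluorescence, with compound exposure lasting 5 h at 37 C and substrate loading 2.5 h at room temperature.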

[18] = target: Estrogen receptor (Homo sapiens) (UniProt P03372); test: qHTS assay to identify small molecule antagonists of the estrogen receptor alpha (ER-alpha) signaling pathway (AID 743069; active = well fitted curve in the direction sought with a large enough effect in the signal ratio in the repeat runs, not every such curve was filed as active; the % refers to the signal ratio)
In short: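 Screening used a UAS-driven beta-lactamase reporter integrated into HEK293 cells expressing ER-alpha, stimulated with 17beta-estradiol alongside test compounds over 18 hr at 37C; signal came from LiveBLAzer B/G FRET fluorescence.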
% is set by controls: 0 for no effect and ±100 for the full control effect.

Sequence of Peroxisome proliferator-activated receptor gamma (Homo sapiens) (P37231 whole entry, looked up): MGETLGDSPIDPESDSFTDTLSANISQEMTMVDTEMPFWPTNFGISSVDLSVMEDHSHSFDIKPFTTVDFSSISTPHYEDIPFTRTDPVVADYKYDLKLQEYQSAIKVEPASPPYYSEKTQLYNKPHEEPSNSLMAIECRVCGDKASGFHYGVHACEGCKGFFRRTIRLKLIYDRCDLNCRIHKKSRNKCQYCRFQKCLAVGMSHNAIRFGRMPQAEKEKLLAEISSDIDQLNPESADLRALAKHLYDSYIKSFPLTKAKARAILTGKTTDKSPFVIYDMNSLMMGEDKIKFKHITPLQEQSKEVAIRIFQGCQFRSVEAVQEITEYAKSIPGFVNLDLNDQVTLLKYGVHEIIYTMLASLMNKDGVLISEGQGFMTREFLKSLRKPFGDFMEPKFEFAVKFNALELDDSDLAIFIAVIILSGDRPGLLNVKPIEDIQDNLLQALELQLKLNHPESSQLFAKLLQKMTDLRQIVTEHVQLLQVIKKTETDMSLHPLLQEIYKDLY
Sequence of Estrogen receptor (Homo sapiens) (P03372 whole entry, looked up): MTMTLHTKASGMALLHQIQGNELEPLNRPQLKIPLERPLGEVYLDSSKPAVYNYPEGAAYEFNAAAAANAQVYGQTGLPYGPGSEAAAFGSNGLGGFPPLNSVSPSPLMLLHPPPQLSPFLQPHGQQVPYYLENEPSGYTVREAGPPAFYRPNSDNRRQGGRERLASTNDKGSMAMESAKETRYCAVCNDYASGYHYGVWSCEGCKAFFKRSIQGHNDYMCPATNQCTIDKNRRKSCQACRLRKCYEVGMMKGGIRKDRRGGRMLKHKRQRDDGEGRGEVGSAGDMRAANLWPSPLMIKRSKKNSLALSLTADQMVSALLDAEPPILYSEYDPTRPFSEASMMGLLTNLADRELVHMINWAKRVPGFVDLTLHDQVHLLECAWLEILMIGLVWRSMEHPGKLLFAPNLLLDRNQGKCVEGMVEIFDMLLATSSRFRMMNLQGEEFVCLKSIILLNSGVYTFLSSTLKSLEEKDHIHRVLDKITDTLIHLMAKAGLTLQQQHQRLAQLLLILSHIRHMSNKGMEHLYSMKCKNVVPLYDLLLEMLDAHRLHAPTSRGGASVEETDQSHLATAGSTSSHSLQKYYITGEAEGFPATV
Sequence of Aromatase (Homo sapiens) (P11511 whole entry, looked up): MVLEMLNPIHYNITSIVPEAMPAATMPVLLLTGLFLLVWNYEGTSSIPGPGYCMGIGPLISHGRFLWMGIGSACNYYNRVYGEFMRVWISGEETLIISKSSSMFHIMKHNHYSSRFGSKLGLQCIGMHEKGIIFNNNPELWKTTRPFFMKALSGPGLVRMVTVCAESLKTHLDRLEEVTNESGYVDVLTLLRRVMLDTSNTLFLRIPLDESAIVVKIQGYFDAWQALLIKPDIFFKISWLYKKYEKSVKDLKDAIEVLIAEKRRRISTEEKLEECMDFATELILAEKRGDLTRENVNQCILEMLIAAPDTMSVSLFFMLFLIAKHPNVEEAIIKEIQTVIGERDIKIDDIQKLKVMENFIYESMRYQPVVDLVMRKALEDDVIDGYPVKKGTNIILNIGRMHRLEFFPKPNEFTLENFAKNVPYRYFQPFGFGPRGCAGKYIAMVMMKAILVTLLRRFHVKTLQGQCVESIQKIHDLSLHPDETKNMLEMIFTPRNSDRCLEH
Sequence of Aryl hydrocarbon receptor (Homo sapiens) (P35869 whole entry, looked up): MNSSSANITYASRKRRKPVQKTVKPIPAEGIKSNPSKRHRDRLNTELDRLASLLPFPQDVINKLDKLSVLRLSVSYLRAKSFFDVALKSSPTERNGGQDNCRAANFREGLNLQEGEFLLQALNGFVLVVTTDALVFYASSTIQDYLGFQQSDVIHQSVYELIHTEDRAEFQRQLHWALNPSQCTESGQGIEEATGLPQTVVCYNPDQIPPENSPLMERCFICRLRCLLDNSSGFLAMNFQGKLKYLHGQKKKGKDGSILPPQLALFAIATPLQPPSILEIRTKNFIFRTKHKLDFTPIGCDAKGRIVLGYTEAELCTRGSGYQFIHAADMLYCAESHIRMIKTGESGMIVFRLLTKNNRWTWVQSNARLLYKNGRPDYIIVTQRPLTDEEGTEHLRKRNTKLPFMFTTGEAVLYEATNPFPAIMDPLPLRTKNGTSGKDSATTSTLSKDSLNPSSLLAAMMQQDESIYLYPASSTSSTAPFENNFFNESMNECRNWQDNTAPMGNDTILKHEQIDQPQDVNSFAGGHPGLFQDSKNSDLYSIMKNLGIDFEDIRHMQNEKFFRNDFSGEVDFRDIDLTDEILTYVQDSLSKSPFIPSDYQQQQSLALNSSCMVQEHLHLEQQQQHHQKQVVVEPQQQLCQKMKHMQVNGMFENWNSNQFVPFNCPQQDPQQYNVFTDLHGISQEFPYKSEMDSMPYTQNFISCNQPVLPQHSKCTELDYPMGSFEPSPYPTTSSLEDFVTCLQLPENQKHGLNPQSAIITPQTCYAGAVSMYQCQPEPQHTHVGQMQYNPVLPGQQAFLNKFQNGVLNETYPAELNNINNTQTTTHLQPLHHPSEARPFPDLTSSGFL

COCCc1ccc(OCC(O)CNC(C)C)cc1 (stereo not given)
inactive: outcome [1] | Potency [2] | Potency (Aromatase (Homo sapiens)) | Potency [3] | Potency [4] | Potency [5] | outcome [6] | Potency [7] | outcome [8] | Potency [9] | Potency [10] | outcome [11]

C=COCC1CCC(CO)CC1 (stereo not given)
inactive: Potency [12] | outcome [13] | Potency [14] | Potency [15] | outcome [16] | Potency [2] | Potency (Aromatase (Homo sapiens)) | Potency [3] | Potency [4] | Potency [5] | outcome [6] | Potency [7] | outcome [8] | Potency [10] | outcome [11] | outcome [17]

CC(=O)OCC(=O)[C@@]1(O)CC[C@H]2[C@@H]3CCC4=CC(=O)CC[C@]4(C)[C@H]3C(=O)C[C@@]21C
inactive: Potency [14] | Potency [15] | Potency [2] | Potency (Aromatase (Homo sapiens)) | Potency [3] | Potency [5] | outcome [8] | Potency [10]

NC(=O)COCCN1CCN(C(c2ccccc2)c2ccc(Cl)cc2)CC1 (stereo not given)
inactive: outcome [18] | outcome [1] | Potency [14] | Potency [15] | outcome [16] | Potency [2] | Potency (Aromatase (Homo sapiens)) | Potency [3] | Potency [4] | outcome [6] | Potency [7] | outcome [8] | Potency [9] | Potency [10] | outcome [11] | outcome [17]

Cc1cnc(NS(=O)(=O)c2ccc(N)cc2)nc1
inactive: outcome [8] | Potency [9] | Potency [10] | outcome [11] | outcome [17]

CCCCCCCCCCCC
inactive: Potency [12] | outcome [13] | Potency [2] | Potency (Aromatase (Homo sapiens)) | Potency [3] | Potency [4] | Potency [5] | outcome [6] | Potency [7] | outcome [8] | Potency [10] | outcome [11]

Cc1sccc1Br
inactive: Potency [7] | outcome [8] | Potency [9] | Potency [10] | outcome [11] | outcome [17]

CC(C)=CCCC(C)CC(=O)O (stereo not given)
inactive: Potency [12] | outcome [13] | outcome [1] | Potency [2] | Potency (Aromatase (Homo sapiens)) | Potency [4] | Potency [5] | outcome [6] | outcome [8] | Potency [9] | Potency [10] | outcome [11] | outcome [17]

Cc1cccc(C)c1NC(=O)C(C)N (stereo not given)
inactive: outcome [18] | outcome [1] | Potency [14] | Potency [15] | outcome [16] | Potency [2] | Potency (Aromatase (Homo sapiens)) | Potency [3] | Potency [5] | Potency [10] | outcome [11] | outcome [17]

NS(=O)(=O)c1cc(C(=O)NN2C[C@H]3[C@H]4CCC(C4)[C@H]3C2)ccc1Cl
inactive: outcome [8] | Potency [10] | outcome [11] | outcome [17]

COc1ccc2c(c1)CCCC2=O
inactive: Potency [7] | outcome [8] | Potency [9] | Potency [10] | outcome [11] | outcome [17]

CCS(=O)(=O)c1ccc(OC)c(C(=O)OC)c1
inactive: outcome [8] | Potency [9] | Potency [10] | outcome [11] | outcome [17]

CCOC(=O)CC(C)=O
inactive: Potency [12] | outcome [13] | Potency [2] | Potency [5] | outcome [8] | Potency [9] | Potency [10] | outcome [11] | outcome [17]

C[C@](N)(Cc1ccc(O)cc1)C(=O)O
inactive: outcome [18] | outcome [1] | Potency [14] | Potency [15] | Potency [2] | Potency (Aromatase (Homo sapiens)) | Potency [3] | Potency [4] | Potency [5] | outcome [6] | activity change, negative = cytotoxicity [8] 4.13% [at 5.95 µM] | activation [9] 6.12% [at 8.36 µM] | viability change, negative = cytotoxic [10] -15% [at 8.36 µM] | activity change, negative = cytotoxicity [11] 1.38% [at 5.95 µM] | activation [17] 0.673% [at 5.95 µM]

CC/C=C\CC/C=C/C(OCC)OCC
inactive: outcome [13] | Potency [2] | Potency [5] | outcome [8] | Potency [10] | outcome [11]

Nc1c[n+](N2CCOCC2)no1
inactive: outcome [13] | outcome [18] | Potency [14] | Potency [15] | Potency [2] | Potency (Aromatase (Homo sapiens)) | Potency [3] | Potency [4] | Potency [5] | outcome [8] | Potency [9] | Potency [10] | outcome [11] | outcome [17]

O=C1NC(=O)[C@@]2(CCOc3ccc(F)cc32)N1
inactive: outcome [18] | outcome [1] | Potency [14] | Potency [15] | outcome [16] | Potency [2] | Potency (Aromatase (Homo sapiens)) | Potency [3] | Potency [4] | Potency [5] | outcome [6] | outcome [8] | Potency [9] | Potency [10] | outcome [11]

CCN(CC)CCOCCOC(=O)C1(c2ccccc2)CCCC1
inactive: Potency [14] | Potency [15] | Potency [2] | Potency (Aromatase (Homo sapiens)) | Potency [4] | outcome [6] | outcome [8] | Potency [9] | Potency [10] | outcome [11] | outcome [17]

CC(NC(CCc1ccccc1)C(=O)O)C(=O)N1C(=O)N(C)CC1C(=O)O (stereo not given)
inactive: Potency [7] | outcome [8] | Potency [9] | Potency [10] | outcome [11] | outcome [17]

COc1nc(N)nc2c1ncn2[C@@H]1O[C@H](CO)[C@@H](O)[C@@H]1O
inactive: outcome [13] | outcome [1] | Potency [2] | Potency (Aromatase (Homo sapiens)) | Potency [3] | Potency [5] | outcome [8] | Potency [9] | Potency [10] | outcome [11] | outcome [17]

Oc1ccc(C2CNCCc3c2cc(O)c(O)c3Cl)cc1 (stereo not given)
inactive: outcome [1] | Potency [2] | Potency (Aromatase (Homo sapiens)) | Potency [3] | Potency [4] | Potency [5] | outcome [6] | outcome [8] | Potency [10] | outcome [17]

C[N+](C)(C)CCCCCC[N+](C)(C)C
inactive: Potency [12] | outcome [13] | outcome [1] | Potency (Aromatase (Homo sapiens)) | Potency [3] | Potency [4] | Potency [5] | outcome [6] | outcome [8] | Potency [9] | Potency [10] | outcome [17]

CN(C(=O)c1c(O)c2ccccc2n(C)c1=O)c1ccccc1
inactive: Potency [12] | outcome [13] | outcome [1] | Potency [2] | Potency (Aromatase (Homo sapiens)) | Potency [3] | Potency [5] | outcome [6] | outcome [8] | Potency [10] | outcome [11] | outcome [17]

Cc1cccn2c(=O)c(-c3nnn[nH]3)cnc12
inactive: outcome [18] | outcome [1] | Potency [14] | Potency [15] | outcome [16] | Potency [2] | Potency (Aromatase (Homo sapiens)) | Potency [3] | Potency [4] | Potency [5] | Potency [7] | outcome [8] | Potency [10] | outcome [11] | outcome [17]

COc1c(N2C[C@@H]3CCCN[C@@H]3C2)c(F)cc2c(=O)c(C(=O)O)cn(C3CC3)c12
inactive: outcome [1] | Potency [14] | Potency [15] | outcome [16] | Potency [2] | Potency (Aromatase (Homo sapiens)) | Potency [3] | Potency [4] | Potency [5] | outcome [6] | Potency [7] | outcome [8] | Potency [10] | outcome [11] | outcome [17]

CC(C)NCCCC1(C(N)=O)c2ccccc2-c2ccccc21
inactive: Potency [7] | outcome [8] | Potency [9] | Potency [10] | outcome [11] | outcome [17]

CC[N+](C)(C)c1cccc(O)c1
inactive: outcome [1] | Potency [2] | Potency (Aromatase (Homo sapiens)) | Potency [3] | Potency [4] | Potency [5] | outcome [6] | Potency [7] | Potency [9] | Potency [10] | outcome [11] | outcome [17]

Nc1c2c(nc3ccccc13)CCCC2O (stereo not given)
inactive: outcome [18] | outcome [1] | Potency [14] | Potency [15] | outcome [16] | Potency [2] | Potency [3] | Potency [5] | outcome [8] | Potency [10] | outcome [11] | outcome [17]

O=C(CCCN1CCC(O)(c2cccc(C(F)(F)F)c2)CC1)c1ccc(F)cc1
inactive: outcome [1] | Potency (Aromatase (Homo sapiens)) | Potency [3] | Potency [4] | Potency [7] | outcome [8] | Potency [10] | outcome [11] | outcome [17]
